# From PubChem BioAssay (NCATS)
# Records with an inconclusive call do not appear. Entries that show only a call come without a potency. The source made the active and inactive calls. The call rests on the fitted dose curve; in most records, active means well fitted cell-killing curve with a large enough effect; inconclusive means small, poorly fitted or top-dose-only effect; inactive means flat fitted curve, though single readings scatter. Starred links: 1 amine or outer side, 2 acyl side, 3 side chain; linkers in the order of their positions; H or OH if unused. Positions of bridges follow the written chain, without caps; N, C: chain ends. Non-standard residues stand in square brackets, D forms with d. Residues, ends and D or L forms follow the SMILES beside them. ξ: configuration not given here. *: point of attachment. X3 = C[C@@H](Oc1ccc([C@H](N[*:1])C(=O)[*:2])cc1)[C@]1(/C=C\C(=O)[*:3])CO1; d(aIle) = CC[C@H](C)[C@@H](N)C(=O)O; X2 = CC(C)[C@@H](O)C(C)C(=O)*; ξNMeF = CNC(Cc1ccccc1)C(=O)O; ξT = CC(O)C(N)C(=O)O; ξS = NC(CO)C(=O)O
# Assay: KB-8-5-11 Cancer Cell Toxicity qHTS against the NCATS CANVASS Library (AID 1347364); further: nearly all actives have a fitted effect of over 75% in size
# Conditions: KB-8-5-11 MDR cells viability, CellTiter-Glo, 72 h; series mostly up to 46.1 µM
# Source text: Natural products and their derivatives continue to be wellsprings of nascent therapeutic potential. However, many laboratories have limited resources for biological evaluation, leaving their previously isolated or synthesized compounds largely or completely untested. To address this issue, the Canvass library of natural products was assembled (https://tripod.nih.gov/canvass), in collaboration with academic and industry researchers, for quantitative high-throughput screening (qHTS) across a diverse set of cell-based and biochemical assays. The pure (>85% purity by liquid chromatography/mass spectrometry [LC/MS]) Canvass library of 346 natural products were submitted by 45 academic laboratories and companies around the world. We collected pure natural products to circumvent deconvolution and structure elucidation due to time and resource limitations. The library was formatted into 1536-well plates and evaluated in 50 qHTS (in an 11-pnt concentration series) bioassays with broad scope of disease-relevant mechanisms. The resulting data set from 50 different assays was then systematically analyzed to identify overall trends and specific natural products with interesting biological activities. Reported herein are the results of each individual qHTS and their corresponding assay protocol. […] National Center for Advancing Translational Sciences (NCATS), Rockville, MD National Institute of Health (NIH), Bethesda, Maryland
# Cancer Cell Toxicity qHTS protocol 1. In a 1536 well, tissue culture treated white solid bottom plates (Corning 7494), 5 uL of KB-8-5-11 cell solution (final concentration of 500 cells / well) was dispensed using the Multidrop Combi dispenser (Thermo Fisher Scientific) into columns 3-48, rows 1-32. DMEM + 10% FBS + 100 U/mL penicillin / 100ug/mL streptomycin media solution was dispensed into column 1-2, row 1-32 also using the Multidrop Combi dispenser. For follow-up confirmation, KB 8-5-11 was also plated in medium supplemented with 1uM tariquidar. 2. Control and Compounds were pin transferred (~23nL volume) to the assay plates via Wako Pin-tool (Wako Automation, Richmond VA) equipped with a 1536 pin head. The compounds were transferred to columns 5-48 resulting in a final concentration ranging from 0.17 nM to 103 uM. Dose response titration of Bortezomib was pin transferred into column 3, rows 1-32 (2mM; 1:2 dilution; 16 points; n = 2) resulting to a final concentration range of 0.3nM - 9.2uM. 3. The assay plates were further incubated in the at 37C, 5% CO2, 95% Rh for 72 hr. 4. After incubation, 2.5uL of CellTiter-Glo reagent (Promega) was added to the assay plates (column 1-48, rows 1-32) using the Multidrop Combi dispenser. 5. The assay plates were incubated at room temperature for 10 minutes. 6. Luminescence signal was acquired via the ViewLux plate reader (PerkinElmer) using a clear emission filter, 1 sec exposure, and 1x binning settings.
# Potency means the concentration at half of the fitted maximal effect.
row,Compound,Potency
1,CC(C)CC1C(=O)O[C@H](C(C)C)C(=O)N(C)C(CC(C)C)C(=O)O[C@@H](C(C)C)C(=O)N(C)C(CC(C)C)C(=O)O[C@H](C(C)C)C(=O)N(C)C(CC(C)C)C(=O)O[C@@H](C(C)C)C(=O)N1C (stereo not given in full),9.35 µM (active)
2,C=CC(C)(C)[C@@]12C[C@H]3C(=O)N/C(=C/c4cnc[nH]4)C(=O)N3[C@@H]1Nc1ccccc12,inactive
3,CC[C@@H]1CN2CCC3(Nc4cccc(OC)c4C3=O)[C@@H]2C[C@@H]1/C(=C\OC)C(=O)OC (stereo not given in full),inactive
4,C[N+](C)(C)CCc1c[nH]c2ccccc12,inactive
5,C/C=C1/CN2C3CC1C1=CCC(=O)N4c5ccccc5[C@@]3(C[C@@H]2C2=C[C@H]3C5CC6N(CC[C@@]67c6ccccc6N(C2=O)[C@@H]37)C/C5=C/C)[C@H]14 (stereo not given in full),16.6 µM (active)
6,O[C@H]1C=C[C@@]23CCN(Cc4cc5c(cc42)OCO5)[C@@H]3C1,inactive
7,C=C[C@]12C=CCN3CC[C@@]4(c5ccccc5NC(=O)[C@@H]4C1)[C@@H]32,inactive
8,CO[C@H]([C@@H](C)[C@H]1O[C@]1(C)C[C@H](C)/C=C/C=C(\C)[C@H]1O[C@@H](CC(=O)O)CC[C@@H]1C)[C@@H](C)O,0.0264 µM (active)
9,CC[C@]12C=CCN3CC[C@]4(C(=C(C(=O)OC)C1)Nc1ccccc14)[C@@H]32,inactive
10,C[C@]12CCC3[C@@H](CC[C@@H]4C[C@@H](O)CC[C@]34CO)[C@@]1(O)CC[C@@H]2C1=CC(=O)OC1 (stereo not given in full),0.935 µM (active)
11,C/C=C/[C@@H]1[C@H]2C[C@@H](C)CC[C@@H]2C(C)=C[C@H]1C(=O)c1c(O)c(-c2ccc(O)cc2)c[nH]c1=O,20.9 µM (active)
12,C1=C2CCCN[C@H]2C2CC1[C@H]1CCCCN1C2 (stereo not given in full),inactive
13,CO[C@@]12c3c(C)cc(O)c4c(=O)occ(c34)C(=O)[C@@H]1[C@]13COC(=O)c4c(O)cc(C)c(c41)C(=O)[C@H]2[C@@H]3OC(C)=O,inactive
14,C[C@]12CC(O)C3[C@@H](CC[C@@H]4C[C@@H](O)CC[C@]34CO)[C@@]1(O)CC[C@@H]2C1=CC(=O)OC1 (stereo not given in full),5.9 µM (active)
15,CCCCC1CC[C@H]2CCCC(CCC)N12 (stereo not given in full),inactive
16,CO[C@@H](/C=C/CC/C=C/C(=O)O)[C@@H](O)[C@H](C)/C=C(\C)[C@H](O)[C@H](C)C(=O)CCCC1CC(=O)NC(=O)C1,inactive
17,COC1=C(C2=C(OC)C(=O)c3cc4c(c(O)c3C2=O)C(=O)O[C@H](C)C4)C(=O)c2c(cc3c(c2O)C(=O)O[C@H](C)C3)C1=O,inactive
18,C/C=C(\C)C(=O)O[C@@H]1[C@@H](O)[C@@H]2O[C@H]3[C@H](O[C@@H](CCCCC)CCCCCCC(=O)CCC(=O)OC[C@@H](O2)[C@H]1OC(=O)/C=C/c1ccccc1)O[C@H](C)[C@H](OC(C)=O)[C@@H]3O,1.48 µM (active)
19,C[C@]12CC(O)C3[C@@H](CCC4C[C@@H](O)CC[C@@]43CO)[C@@]1(O)CC[C@@H]2C1=CC(=O)OC1 (stereo not given in full),18.7 µM (active)
20,C/C=C1/CN2CC[C@@]34c5ccccc5N(C)[C@@H]3[C@@H]2C[C@@H]1[C@H]4C(=O)OC,inactive
21,CC[C@H]1CN2CCc3c([nH]c4cccc(OC)c34)[C@@H]2C[C@@H]1/C(=C\OC)C(=O)OC,inactive
22,CO[C@H]1[C@H](O[C@H]2CC[C@]3(C=O)[C@H]4CC[C@]5(C)[C@@H](C6=CC(=O)OC6)CC[C@]5(O)[C@@H]4CC[C@]3(O)C2)O[C@H](C)[C@H](O)[C@@H]1OC,0.132 µM (active)
23,c1ccc2nc3c(cc2c1)[nH]c1ccccc13,inactive
24,C=CC(C)(C)[C@@]12C[C@H]3C(=O)N/C(=C\c4cnc[nH]4)C(=O)N3[C@@H]1Nc1ccccc12,inactive
25,CC[C@H](C)[C@H]1NC(=O)[C@@H](NC(=O)C(C)[C@H](O)C(C)C)[C@@H](C)OC(=O)C2COC(=O)CNC(=O)/C=C\[C@]3(CO3)[C@@H](C)Oc3ccc(cc3)[C@H](NC1=O)C(=O)N(C)C(Cc1ccccc1)C(=O)NC(C(C)O)C(=O)N2 (stereo not given in full) (X2-T[d(aIle)][X3][ξNMeF][ξT][ξS]; ester 1-C; linker 3-6 via G),inactive
26,CCCC[C@@H]1CC[C@H]2CCCC(CCCO)N12 (stereo not given in full),inactive
27,CO[C@H]1C[C@H](O[C@H]2[C@@H](O)C[C@H](O[C@H]3CC[C@]4(C=O)[C@H]5CC[C@]6(C)C(C7=CC(=O)OC7)CC[C@]6(O)[C@@H]5CC[C@]4(O)C3)O[C@@H]2C)O[C@H](C)[C@H]1O[C@H]1C[C@@H](OC)[C@@H](O[C@@H]2O[C@H](CO)[C@@H](O)[C@H](O)[C@H]2O)[C@@H](C)O1 (stereo not given in full),0.166 µM (active)
28,C/C(=C\[C@H](C)C(=O)C[C@H](O)CC1CC(=O)NC(=O)C1)[C@@H]1OC(=O)/C=C/CC/C=C/C=C/[C@@H]1C,2.35 µM (active)
29,C=C[C@H]1CN2CCc3c([nH]c4cccc(OC)c34)[C@@H]2C[C@@H]1/C(=C\OC)C(=O)OC,inactive
30,CCCC[C@@H](C)/C=C1/CN2CCC[C@H]2[C@@](C)(O)[C@@H]1O,inactive
